Laboratory results: ChEMBL document CHEMBL4513216, “Probing the Open Global Health Chemical Diversity Library for Multistage-Active Starting Points for Next-Generation Antimalarials” (ACS Infect Dis, 2020)
The whole screen tested about 69,000 compounds, of which about 8,600 (12%) showed an effect of 50% or more. This is one part of a sample in which strong results are shown more often than they occur.

The molecules below were run on Plasmodium berghei (assay: Screen against P. berghei liver stage (PbLuc), transformed with Luciferase, at 10uM). Settings: tested at 10 uM.
Type: functional, HepG2

SMILES	INHIBITION
CN(Cc1cnccn1)S(=O)(=O)c1ccc(C(F)(F)F)nc1	75.5%
CCN(CC)S(=O)(=O)N1CCc2nc(C3CCNCC3)ncc2C1	32.3%
CCc1nc(CN(C)c2nccc(N3CCCC(O)C3)n2)no1 (centres undefined)	20.3%
O=C(C1CCOCC1)N1C[C@H]2CCC[C@@]2(COc2cccnc2)C1	23.6%
CCc1cnc(NCC(C)Oc2cccnc2)nc1 (centres undefined)	-5.19%
NC(=O)Cn1ccc(O)c(Cc2ccc(Cl)cc2Cl)c1=O	71.9%
Cc1ccc(CN2CCOC3(COCCN(S(C)(=O)=O)C3)C2)s1 (centres undefined)	11.4%
O=c1c(=CS(=O)(=O)Nc2ccc(Br)cc2)[nH]c(=O)n2cccc12	67.3%
O=C(NC1CCCC1)[C@H]1CC[C@@H]2[C@@H](CCN2c2ncc(F)cn2)O1	-9.54%
CCOC[C@H]1CC[C@H]2[C@H](CCN2S(=O)(=O)Cc2ccccc2)O1	12.1%
COc1ccc2c(c1)CCCN2C(=O)CNCC1CN(C)CCO1 (centres undefined)	-39.2%
O=C(O)[C@]12CCCN(Cc3ccoc3)C[C@H]1CN(c1ncccn1)C2	7.24%
Cc1ccsc1C(=O)N1C[C@@H](C(=O)O)[C@H](C(C)C)C1	24.4%
CC(C)(C)CC(=O)Nc1ccccc1SCC(N)=O	-53.6%
O=C(NC1CCCCC1)c1nnc2ccc(N3CCOCC3)cc2n1	-64.4%
CC(C)(C)c1coc([C@@H]2COCCN2Cc2ccccn2)n1	-37.4%
CC(=O)N1[C@H](CN(C)C)C[C@@H]2CN(c3ncc(F)cn3)CC[C@@H]21	-0.804%
COc1cccc(CN2C[C@H]3CC[C@H]2C3)c1OCCN1CCOCC1	-14.5%
CNC(=O)[C@@H]1C[C@H](n2cc(-c3ccc(CN4CC=CC4)cc3)nn2)CN1	41.2%
CCc1nc(CN2CCCN(C(=O)c3c(C)noc3C)CC2)cs1	28.7%
O=C(c1cnccn1)N1CCc2onc(Cn3cccn3)c2C1	9.63%
O=C(CCn1cccc1)N1CCc2[nH]nc(COc3ccccc3)c2C1	34.7%
CN1CCN(Cc2cccnc2)C(=O)C12CCN(CC1CCOC1)CC2 (centres undefined)	29.4%
COCCN1CCN(Cc2c(C3CCNCC3)[nH]c3ncccc23)CC1	-12.9%
Cc1cc(N2CCN(C(=O)c3cc(Cl)c[nH]3)CC2)nc(N)n1	50.1%
CC(C)CCNC(=O)c1c(-n2cnnn2)sc2c1CCCC2	23.4%

SMILES	INHIBITION
COc1ccc(Br)cc1CN(C)C(C)c1nc(C)no1 (centres undefined)	4.82%
COCc1cccc(CNCc2c(C(C)C)nn(C)c2N(C)C)c1	50.8%
O=C(NCCS(=O)(=O)N1CCc2ccccc21)c1c(O)cc(F)cc1F	42%
Cc1ccccc1OC1CCN(CC(=O)Nc2ccn(C)n2)CC1	15.1%
CC(=O)N1CCC(Cc2cncc(-c3c(C)n[nH]c3C)n2)C1 (centres undefined)	28%
Cc1nc(CC2CCCN(Cc3nc4ccccc4c(=O)[nH]3)C2)no1 (centres undefined)	45.2%
CC(C)Cc1noc(CN2CCC(NC(=O)c3cccs3)CC2)n1	53.5%
Cc1ccc(CN2CCC3(CC2)C(=O)N(CC(C)C)CCN3C)s1	-31.9%
O=C1CN(Cc2nnc(-c3ccc(Br)cc3)o2)CCN1	10.8%
COC(=O)CCN1CCC(NC(=O)OC(C)(C)C)CC1	50.2%
CCn1nc2ccc(S(=O)(=O)N3CCSCC3)cn2c1=O	7.92%
CN(C)C(=O)CN1C[C@H]2CC[C@@H](C1)N(Cc1cccc(Cl)c1Cl)C2	61.8%
Cc1ccc(-c2ncc(C(=O)NS(C)(=O)=O)s2)c(C)c1	-2.53%
O=C(CCn1cncn1)NCCOc1cccc(Cl)c1	10.7%
Cc1cc(C)nc(NC2CC(=O)N(C(C)(C)C)C2)n1 (centres undefined)	31.2%
CC(CO)NS(=O)(=O)c1cccc(C(C)C)c1 (centres undefined)	26.6%
Cc1nn(C)c(C)c1C1CCCN1C(=O)c1cnc2onc(C)c2c1 (centres undefined)	-2.53%
Cc1nc(C)n(CC2CCCCN2CCc2ccncc2)n1 (centres undefined)	4%
CS(=O)(=O)NC1CCCN(C(=O)NCc2cccnc2)C1 (centres undefined)	-6.62%
CN1CCCc2cc(-c3cncn3CC(=O)NC(C)(C)C)ccc21	18.3%
Cc1noc(CN(C)CC(c2cccs2)N2CCOCC2)n1 (centres undefined)	35.9%
CC(=O)N1CCSCC1c1ccc(C)o1 (centres undefined)	-13.8%
CC(NC(=O)NCCCc1n[nH]c(N)c1C#N)c1cccs1 (centres undefined)	58.2%
CNC(=O)[C@@H](c1ccccc1OC)N1CCC[C@H]1C(=O)N1CCC1	-37.8%
C[S+]([O-])c1cccc(NC(=O)N[C@H](CCO)c2ccccc2)c1 (some centres undefined)	11.5%
O=C(CSc1ccncc1)NC1CC(=O)N(CCc2ccccc2)C1 (centres undefined)	-15.9%

SMILES	INHIBITION
O=C(Cc1ccccn1)N1CCC(c2noc(-c3ccncc3)n2)CC1	-8.12%
CCOc1ncccc1NC(=O)C1CCS(=O)(=O)C1 (centres undefined)	11.9%
O=C(c1cocn1)N1CCC[C@]2(C[C@@H](OCC3CC3)CO2)C1	-2.72%
CC(C)NC(=O)CN1CCC(c2cccc(F)c2)C1 (centres undefined)	45.65%
COCC(=O)N1CCCC(Cc2cnc(-c3c(C)n[nH]c3C)cn2)C1 (centres undefined)	-29.8%
COc1ccc(S(=O)(=O)NCCCc2ccc(N(C)C)cc2)cc1Cl	41.9%
Cc1cc(CNC(=O)N2CCc3ccccc3C2CO)c(C)o1 (centres undefined)	2.43%
Cc1ccc(NC(=O)N(C)Cc2cnn(C)c2)c(C)c1	-29.1%
CN(C)Cc1ccc(N2CCN(CCOCC(F)(F)F)CC2)nc1	33.4%
Cc1cnnn1Cc1nnn2c1CN(Cc1cccs1)CCC2	45.8%
Cc1csc(CN2C[C@@H]3CN(CC4CCOCC4)CCO[C@@H]3C2)n1	47.5%
Cc1nc2ccccn2c1CC(=O)N[C@@H]1CC[C@@H](N2CCOCC2)[C@@H]1O	52%
CC(C)c1cc(=O)[nH]c(-c2ccccc2CN2CCCCCC2)n1	23.1%
CN(Cc1ccc2c(c1)OCCO2)C(=O)NCCc1cnn(C)c1	47.6%
Cc1cc(C)n(CC2CCCCN2CC(=O)Nc2nnc(C)s2)n1 (centres undefined)	-16.5%
CNC(=O)c1cccc(CN2CCN(C3=NCC(C)(C)S3)CC2)c1	28.7%
CCC(=O)N1CCC2(CC1)COCCN2Cc1ccc(F)cc1	66%
Cc1ncsc1C(=O)N1CCC(c2ccc3c(NC(C)C)n[nH]c3n2)C1 (centres undefined)	-3.94%
O=C1CCN(C(=O)CCc2ccc(Cl)cc2Cl)CCN1	4.97%
O=C(Nc1ncn(CC(=O)N2CCCCCC2)n1)C1CCCC1	2.7%
O=C(CC1CN(Cc2ccccc2)CCO1)NCCN1CCOCC1 (centres undefined)	56.5%
Cn1ccnc1CN1CCC2(CC(=O)N(c3cccc(F)c3)C2)C1 (centres undefined)	25.3%
COC(=O)c1ccc(NC(C)c2ccc3c(c2)CC(=O)N3)nn1 (centres undefined)	-4.12%
CCOCC1c2c(ncn2C(C)C)CCN1C(=O)C1CC1 (centres undefined)	76.4%
CS(=O)(=O)N1CCOCC12CCN(Cc1ccc(F)cc1)CC2	57.3%
Cc1cccc(CN2CC[C@@H]3[C@@H]2CCN3C(=O)Cc2ccsc2)n1	63.8%

SMILES	INHIBITION
Cc1cnn(CC(=O)NCC2(O)CCCc3ccccc32)c1 (centres undefined)	80.5%
CN(Cc1cnc(N)nc1)CC1CCCN(CCc2ccc(Cl)cc2)C1 (centres undefined)	-7.94%
O=C(O)CN(C(=O)c1ccccc1)[C@H]1C[C@H]2CCOC[C@H]2C1	-6.53%
Cc1noc(C(C)C)c1C(=O)NCCCN1CCCC1	66.2%
CCn1cc(NC(=O)NCc2ccc(CO)c(F)c2)cn1	-59.4%
COc1c(CNCCc2c[nH]c3cc(F)ccc23)c(C)nn1C	70.2%
CCc1n[nH]c(C2CN(C(=O)c3cc(C4CC4)on3)CCO2)n1 (centres undefined)	-3.58%
O=C(Cc1ccsc1)N1C[C@@H]2COC[C@]2(COc2cccnc2)C1	39.4%
NC(=O)c1csc(N2C[C@@H](CN3CCC(O)CC3)[C@@H](CO)C2)n1	19.6%
Cc1cc(C)c(CNC(=O)N(C)Cc2ccc(F)cc2)c(=O)[nH]1	7.27%
Cc1cc(-c2nn(C)c(Cl)c2CN2CCCCC(N)C2)no1 (centres undefined)	48.5%
O=C(NCc1cccnc1N1CCCCC1)c1ccc2c(c1)OCO2	-1.85%
CC(=O)N1CCN(CCNc2ncc(Br)cc2C)CC1	54.4%
CC(=O)NCC(=O)N1CCC2(CC1)NC(=O)CC2c1cccnc1 (centres undefined)	34.6%
CC(C)CCn1nc(CNc2ccc(Br)cc2)nc1O	44.9%
Cc1ncsc1CN1C[C@@H]2COC[C@]2(C(=O)NC2CC(F)(F)C2)C1	32.1%
O=C(NCc1cccnc1-n1cncn1)C1CC2(CCNCC2)CN1 (centres undefined)	20.2%
Cc1nn(C(C)C)cc1S(=O)(=O)N(C)Cc1nonc1C	11.8%
CC(C)c1cc(O)nc(C2CCCN2C(=O)C2CC2)n1 (centres undefined)	-9.32%
Cc1nc(N(Cc2ccncc2)CC2CCCO2)c2ccsc2n1 (centres undefined)	40.8%
CC(=O)N1CCCC(c2ccc(CO)c(-c3c(C)noc3C)n2)C1 (centres undefined)	18.4%
O=C(c1ccccc1-c1nc[nH]n1)N1CCOC(C(F)(F)F)C1 (centres undefined)	7.15%
Cc1cc(S(=O)(=O)N2CCC(S(C)(=O)=O)CC2)ccc1F	16.6%
CN1CCCN(C(=O)c2nc3sccn3c2-c2ncc[nH]2)CC1	-16%
CC(NC(=O)NCCCn1cncn1)c1ccc(F)cc1 (centres undefined)	-1.7%
CC(=O)NCCNC(=O)NCC1Cc2ccccc2O1 (centres undefined)	1.56%
